Positions count from the first letter of the chain named.

Holding throughout (experiment): protein-binding microarray (PBM); PBM: ~300 nM protein, 6 mM HEPES pH 7.8, 80 mM KCl, 0.5 mM EDTA, 0.5 mM EGTA, 6% glycerol, 35 ng/ul poly-dIdC, 1% milk, 1 h, room temperature; Ap Aiptasia and Nv Nematostella (sea anemones) / Co Capsaspora / Aq Amphimedon (sponge) / Dm Drosophila / Hu human; RHD is the Rel homology domain; high values mean tight binding
Common to all, as to details: dsDNA, one strand shown

Experiment [1] deals with T1, GST-Ap-NF-kB RHD (Exaiptasia pallida (Aiptasia), UniProt A0A913YAJ5 2-422).
T1 sequence: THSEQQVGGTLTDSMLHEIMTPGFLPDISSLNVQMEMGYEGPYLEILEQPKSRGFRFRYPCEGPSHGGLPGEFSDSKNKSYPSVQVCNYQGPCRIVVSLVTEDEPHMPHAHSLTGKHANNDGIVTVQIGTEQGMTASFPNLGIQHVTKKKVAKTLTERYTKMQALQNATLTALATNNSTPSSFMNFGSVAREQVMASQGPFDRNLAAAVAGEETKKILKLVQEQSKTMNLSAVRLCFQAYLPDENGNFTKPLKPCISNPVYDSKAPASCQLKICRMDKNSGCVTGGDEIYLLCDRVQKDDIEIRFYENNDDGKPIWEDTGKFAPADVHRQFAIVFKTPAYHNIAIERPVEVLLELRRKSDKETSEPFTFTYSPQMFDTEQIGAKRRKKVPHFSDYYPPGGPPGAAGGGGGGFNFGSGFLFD

Experiment [2] has as its target T2, GST-Nv-NF-kB (Cys allele) (Nematostella vectensis, UniProt E5G601 2-411).
T2 sequence: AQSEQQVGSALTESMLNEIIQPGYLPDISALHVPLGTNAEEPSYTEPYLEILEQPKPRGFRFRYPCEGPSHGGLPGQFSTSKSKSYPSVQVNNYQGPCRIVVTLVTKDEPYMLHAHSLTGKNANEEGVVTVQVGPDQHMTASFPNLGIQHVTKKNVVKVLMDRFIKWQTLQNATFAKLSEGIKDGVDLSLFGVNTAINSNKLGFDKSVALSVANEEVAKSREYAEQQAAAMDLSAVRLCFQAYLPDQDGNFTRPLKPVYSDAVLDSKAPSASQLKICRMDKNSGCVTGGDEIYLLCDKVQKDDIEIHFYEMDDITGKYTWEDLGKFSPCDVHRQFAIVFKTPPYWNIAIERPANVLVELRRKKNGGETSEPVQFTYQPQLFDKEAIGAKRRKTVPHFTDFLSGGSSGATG

Experiment [3] concerns the target T3, GST-Nv-NF-kB (Ser allele) (Nematostella vectensis, UniProt A7UNT2 2-411).
T3 sequence: T2 sequence with Q21R, C66S, S207N, E215Q, V217A, E225K, A268E, D399E

Experiment [4] concerns the target T4, GST-Co-NF-kB (Capsaspora owczarzaki, UniProt F1ARL5 200-546).
T4 sequence: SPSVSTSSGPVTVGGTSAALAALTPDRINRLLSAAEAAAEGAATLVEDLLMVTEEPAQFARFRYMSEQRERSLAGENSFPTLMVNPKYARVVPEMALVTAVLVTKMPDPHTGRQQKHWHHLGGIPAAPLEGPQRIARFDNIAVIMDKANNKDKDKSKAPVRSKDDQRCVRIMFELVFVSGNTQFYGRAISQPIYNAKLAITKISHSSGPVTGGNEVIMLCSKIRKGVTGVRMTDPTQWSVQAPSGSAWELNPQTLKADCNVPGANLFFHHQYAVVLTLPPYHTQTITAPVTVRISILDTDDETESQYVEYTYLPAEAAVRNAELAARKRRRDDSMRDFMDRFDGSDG

Experiment [5] addresses T5, GST-Dm-Relish (Drosophila melanogaster, UniProt Q94527 99-473).
T5 sequence: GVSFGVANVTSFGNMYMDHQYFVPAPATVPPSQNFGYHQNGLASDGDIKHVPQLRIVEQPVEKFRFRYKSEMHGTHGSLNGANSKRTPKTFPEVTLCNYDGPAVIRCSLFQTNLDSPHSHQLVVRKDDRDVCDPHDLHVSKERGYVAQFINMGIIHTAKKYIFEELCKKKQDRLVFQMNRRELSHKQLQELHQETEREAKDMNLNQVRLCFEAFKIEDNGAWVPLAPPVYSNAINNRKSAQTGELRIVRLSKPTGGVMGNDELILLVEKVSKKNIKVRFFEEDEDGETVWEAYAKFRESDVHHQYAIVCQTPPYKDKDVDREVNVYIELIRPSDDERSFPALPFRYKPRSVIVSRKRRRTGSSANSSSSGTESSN

The target in experiment [6] is T6, GST-Aq-NF-kB (Amphimedon queenslandica, UniProt A9Y5G7 2-389).
T6 sequence: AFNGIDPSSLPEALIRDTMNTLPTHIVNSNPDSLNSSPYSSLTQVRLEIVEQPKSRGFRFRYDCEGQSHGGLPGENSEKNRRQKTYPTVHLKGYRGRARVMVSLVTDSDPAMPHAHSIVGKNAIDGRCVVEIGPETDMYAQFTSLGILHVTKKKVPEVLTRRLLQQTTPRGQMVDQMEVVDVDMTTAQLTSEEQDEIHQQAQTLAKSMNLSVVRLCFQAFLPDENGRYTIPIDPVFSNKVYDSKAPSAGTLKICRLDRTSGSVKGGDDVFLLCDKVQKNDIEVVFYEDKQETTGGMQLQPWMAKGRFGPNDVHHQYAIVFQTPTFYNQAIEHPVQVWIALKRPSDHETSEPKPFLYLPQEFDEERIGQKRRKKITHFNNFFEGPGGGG

Experiment [7] concerns the target GST-Hu-p50 (Homo sapiens, UniProt P19838 7-356).

Sequence of GST-Hu-p50 (P19838 7-356): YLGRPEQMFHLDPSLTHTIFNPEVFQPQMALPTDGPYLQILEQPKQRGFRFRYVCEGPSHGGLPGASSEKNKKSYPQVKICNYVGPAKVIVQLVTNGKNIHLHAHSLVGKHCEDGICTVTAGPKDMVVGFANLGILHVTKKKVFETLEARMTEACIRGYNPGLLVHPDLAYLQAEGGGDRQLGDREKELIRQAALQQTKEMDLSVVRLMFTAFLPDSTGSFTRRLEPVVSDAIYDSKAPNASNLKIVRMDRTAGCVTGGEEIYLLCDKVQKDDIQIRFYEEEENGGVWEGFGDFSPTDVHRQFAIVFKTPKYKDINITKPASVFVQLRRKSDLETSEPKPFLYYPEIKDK

Regarding “CCGATTAACATCAGGGAATTTAATGATGTTAATCGGGTCTTGATTCGCTTGACGCTGCTG”, the binding signal is 3.7 z-score in experiment [1]; 6.07 z-score in experiment [2]; 6.59 z-score in experiment [3]; 4.07 z-score in experiment [4]; 4.24 z-score in experiment [5]; 5.09 z-score in experiment [6]. Besides, the binding signal in experiment [7] worked out at 4.45 z-score.

Consider “CCGATTAACATCAAGGAAATCCCTGATGTTAATCGGGTCTTGATTCGCTTGACGCTGCTG”, for which the binding signal is 4.83 z-score in experiment [1]; 4.91 z-score in experiment [2]; 2.74 z-score in experiment [3]; 1.77 z-score in experiment [4]; 7.71 z-score in experiment [5]; 5.91 z-score in experiment [6]. For the same sequence, in experiment [7], the binding signal amounted to 3.79 z-score.

Regarding “CCGATTAACATCAGGGGGGTTAATGATGTTAATCGGGTCTTGATTCGCTTGACGCTGCTG”, the binding signal in experiment [1] worked out at 4.64 z-score; in experiment [2] it was 4.44 z-score; in experiment [3], 4.14 z-score; in experiment [4], 3.92 z-score; in experiment [5] it was 6.25 z-score; in experiment [6], 4.51 z-score. This sequence showed a binding signal in experiment [7] of 4.97 z-score.

In the case of “CCGATTAACATCAACTTTTCCCCTGATGTTAATCGGGTCTTGATTCGCTTGACGCTGCTG”, the binding signal is 6.24 z-score in experiment [1]; 7.19 z-score in experiment [2]; 10 z-score in experiment [3]; 9 z-score in experiment [4]; 2.99 z-score in experiment [5]; 5.09 z-score in experiment [6]. This sequence came in with a binding signal in experiment [7] of 5.48 z-score.

For the sequence “CCGATTAACATCAGCACTCCCCCTGATGTTAATCGGGTCTTGATTCGCTTGACGCTGCTG”, the binding signal in experiment [1] was found to be 5.42 z-score; in experiment [2], 4.35 z-score; in experiment [3], 4.91 z-score; in experiment [4], 3.89 z-score; in experiment [5] it was 2.23 z-score; in experiment [6] it was 3.99 z-score. Besides, the binding signal in experiment [7] turned out to be 5.21 z-score.

With “CCGATTAACATCAGGGGAAATACTGATGTTAATCGGGTCTTGATTCGCTTGACGCTGCTG”, the binding signal turned out to be 7.87 z-score in experiment [1]; 8.59 z-score in experiment [2]; 11 z-score in experiment [3]; 8.2 z-score in experiment [4]; 9.53 z-score in experiment [5]; 7.18 z-score in experiment [6]. In experiment [7], this sequence showed a binding signal of 6.88 z-score.

In the case of “CCGATTAACATCAAATATTCCCTTGATGTTAATCGGGTCTTGATTCGCTTGACGCTGCTG”, the binding signal stood at 5.14 z-score in experiment [1]; 6.37 z-score in experiment [2]; 6.41 z-score in experiment [3]; 3.47 z-score in experiment [4]; 3.18 z-score in experiment [5]; 5.56 z-score in experiment [6]. Moreover, the binding signal in experiment [7] is 4.16 z-score.

As for “CCGATTAACATCAAGGGAGTCCCTGATGTTAATCGGGTCTTGATTCGCTTGACGCTGCTG”, the binding signal came to 5.78 z-score in experiment [1]; 4.59 z-score in experiment [2]; 4.3 z-score in experiment [3]; 1.18 z-score in experiment [4]; 8.56 z-score in experiment [5]; 4.92 z-score in experiment [6]. In addition, the binding signal in experiment [7] was 3.72 z-score.

As for “CCGATTAACATCAAATATCCCCTTGATGTTAATCGGGTCTTGATTCGCTTGACGCTGCTG”, the binding signal in experiment [1] came out at 8.05 z-score; in experiment [2] it was 8.3 z-score; in experiment [3], 9.01 z-score; in experiment [4], 3.88 z-score; in experiment [5] it was 6.97 z-score; in experiment [6] it was 6.2 z-score. Moreover, the binding signal in experiment [7] came to 6.19 z-score.

For the sequence “CCGATTAACATCAGGGGGGAAGATGATGTTAATCGGGTCTTGATTCGCTTGACGCTGCTG”, the binding signal in experiment [1] stood at 4.86 z-score; in experiment [2], 5.5 z-score; in experiment [3], 5.9 z-score; in experiment [4], 7.62 z-score; in experiment [5] it was 3.64 z-score; in experiment [6], 4.85 z-score. For the same sequence, the binding signal in experiment [7] was 4.98 z-score.

“CCGATTAACATCAAAACCTCCCCTGATGTTAATCGGGTCTTGATTCGCTTGACGCTGCTG”: the binding signal was determined as 5.96 z-score in experiment [1]; 5.34 z-score in experiment [2]; 7 z-score in experiment [3]; 6.47 z-score in experiment [4]; 3.36 z-score in experiment [5]; 4.96 z-score in experiment [6]. Moreover, in experiment [7], the binding signal turned out to be 4.55 z-score.

Consider “CCGATTAACATCAGGGGAACAAATGATGTTAATCGGGTCTTGATTCGCTTGACGCTGCTG”, for which the binding signal in experiment [1] amounted to 3.88 z-score; in experiment [2] it was 4.83 z-score; in experiment [3], 5.44 z-score; in experiment [4] it was 7.72 z-score; in experiment [5] it was 3.13 z-score; in experiment [6] it was 4.15 z-score. Also, the binding signal in experiment [7] is 3.24 z-score.
